Measurements: PubChem BioAssay (NCATS)
“And” between values parts separate entries of the source, which are not always exact repeats. Identical values can stand only once. Records with an inconclusive call do not appear. The source made the active and inactive calls. Calls follow the shape of the dose curve; as a rule, active = well fitted inhibition curve with a large enough effect; inconclusive = small, poorly fitted or top-dose-only effect; inactive = flat fitted curve, though single readings scatter.

Legend:
[1] = test system: P93_24; test: qHTS profiling for inhibitors of Plasmodium falciparum proliferation (AID 504749);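 also: 0% = DMSO vehicle and full inhibition = artemisinin control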; settings: P. falciparum in erythrocytes, SYBR Green DNA, 72 h; series mostly up to 28.7 µM
In short: (§1)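 Quantitative HTS: compounds pinned into medium, infected erythrocytes added (0.3% parasitemia, 2.5% hematocrit), 72 h culture at 37 C under 5% CO2. Saponin/Triton lysis with SYBR Green I, overnight RT, then fluorescence read.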

[2] = test system: P94_40; test: as above; settings: P. falciparum in erythrocytes, SYBR Green DNA, 72 h; series mostly up to 28.7 µM
In short: as §1

[3] = test system: PAD; test: as above; settings: P. falciparum in erythrocytes, SYBR Green DNA, 72 h; series mostly up to 28.7 µM
In short: as §1

[4] = test system: PC15; test: as above; settings: P. falciparum in erythrocytes, SYBR Green DNA, 72 h; series mostly up to 28.7 µM
In short: as §1

[5] = test system: PC26; test: as above; settings: P. falciparum in erythrocytes, SYBR Green DNA, 72 h; series mostly up to 28.7 µM
In short: as §1

[6] = test system: PC49; test: as above; settings: P. falciparum in erythrocytes, SYBR Green DNA, 72 h; series mostly up to 28.7 µM
In short: as §1

[7] = test system: SC27B; test: as above; settings: P. falciparum in erythrocytes, SYBR Green DNA, 72 h; series mostly up to 28.7 µM
In short: as §1

[8] = test system: TAB109; test: as above; settings: P. falciparum in erythrocytes, SYBR Green DNA, 72 h; series mostly up to 28.7 µM
In short: as §1

[9] = test system: TAB113; test: as above; settings: P. falciparum in erythrocytes, SYBR Green DNA, 72 h; series mostly up to 28.7 µM
In short: as §1

[10] = test system: TAB165; test: as above; settings: P. falciparum in erythrocytes, SYBR Green DNA, 72 h; series mostly up to 28.7 µM
In short: as §1

[11] = test system: W2; test: as above; settings: P. falciparum in erythrocytes, SYBR Green DNA, 72 h; series mostly up to 28.7 µM
In short: as §1

[12] = test system: CRL-7250; test: Cytotoxic Profiling of Annotated Libraries Using Quantitative High-Throughput Screening (AID 1296008); settings: Five cell lines viability, CellTiter-Glo ATP luminescence, 48-72 h; max response: hits give low values; also: potency is read from the fitted curve at half-maximal effect; as to max response: % is scaled to controls: 0 for no effect and ±100 for the full control effect
In short: (§2)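 Compounds were pin-transferred onto cells and incubated 48 or 72 hr at 37 degree Celsius, 95% humidity. CellTiter-Glo was added, plates sat 10 min at room temperature, then ATP-coupled luminescence was imaged as the viability read-out.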

[13] = test system: HEK293; test: as above; settings: Five cell lines viability, CellTiter-Glo ATP luminescence, 48-72 h; max response: hits give low values
In short: as §2

[14] = test system: HaCat; test: as above; settings: Five cell lines viability, CellTiter-Glo ATP luminescence, 48-72 h; max response: hits give low values
In short: as §2

[15] = test system: KB-3-1; test: as above; settings: Five cell lines viability, CellTiter-Glo ATP luminescence, 48-72 h; max response: hits give low values
In short: as §2

[16] = test system: NIH3T3; test: as above; settings: Five cell lines viability, CellTiter-Glo ATP luminescence, 48-72 h; max response: hits give low values
In short: as §2

[17] = test system: HEK293T; test: qHTS assay to identify novel small-molecules to repurpose for Merkel cell carcinoma treatment (AID 1296009); settings: MCC and control cell lines, CellTiter-Glo viability, 72 h; at 44.8 µM (top of the series); also: potency is read from the fitted curve at half-maximal effect
In short: (§3)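 Viability readout: ATP luminescence (CellTiter-Glo) after 72 hr drug exposure at 37 degree celsius. Dose-response format was 8 points for NPC and 11 points for MIPE; data normalized to in-plate controls.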

[18] = test system: MCC-13; test: as above; settings: MCC and control cell lines, CellTiter-Glo viability, 72 h; series mostly up to 46 µM
In short: as §3

[19] = test system: MCC-26; test: as above; settings: MCC and control cell lines, CellTiter-Glo viability, 72 h; series mostly up to 46 µM
In short: as §3

[20] = test system: HACAT; test: as above; settings: MCC and control cell lines, CellTiter-Glo viability, 72 h; at 44.8 µM (top of the series) unless noted
In short: as §3
Also: nearly all actives have a fitted effect of over 60% in size.

C[N+](C)(C)CCCCCC[N+](C)(C)C
inactive: outcome [1] | Potency [2] | outcome [3] | outcome [4] | Potency [5] | outcome [6] | Potency [7] | outcome [8] | Potency [9] | Potency [10] | Potency [11] | max response [12] -5.15% | outcome [13] | max response [14] 2.98% | max response [15] 21.4% | outcome [16] | outcome [17] | Potency [18] | Potency [19]

O=c1c(O)c(-c2ccc(O)cc2)oc2cc(O)cc(O)c12
inactive: outcome [12] | outcome [13] | max response [14] -4.55% | outcome [15] | max response [16] -2.9% | outcome [17] | Potency [18] | Potency [19]

CC(C)C(C)C=CC(C)C1CCC2C3=CC=C4CC(O)CCC4(C)C3CCC21C (centres undefined)
inactive: max response [12] -1.32% | max response [13] 4.56% | max response [14] -0.819% | max response [15] 1.29% | max response [16] -6.24% | Potency [18] | Potency [19]

C[C@]12CCC3c4ccc(O)cc4CCC3C1CCC2=O (some centres undefined)
inactive: max response [12] -16.8% | max response [13] -11.3% | max response [14] -11.3% | max response [15] 7.4% | max response [16] -7.72% | Potency [18] | Potency [19]

O=C1NC(=O)C(=Cc2ccc3c(c2)OC(F)(F)O3)S1
inactive: max response [12] -15.6% | max response [13] -24.8% | max response [14] -0.402% | max response [16] -19.2% | Potency [18] | Potency [19]

NC(CO)(CO)CCc1ccc(Sc2cccc(OCc3ccccc3)c2)cc1Cl
inactive: max response [12] -10.2% | Potency [18] | Potency [19]
active: Potency [13] 10.5 µM | Potency [14] 26.4 µM | Potency [16] 16.6 µM

Oc1ccc(C2CCN(c3ccnc4ccccc34)CC2)cc1O
inactive: max response [14] -4.14% | max response [16] -5.13% | Potency [18] | Potency [19]
active: Potency [12] 4.69 µM | Potency [13] 13.2 µM

O=C1c2ccccc2-[n+]2ccc3c([nH]c4ccccc43)c21
active: Potency [12] 4.69 µM | Potency [13] 2.64 µM | Potency [14] 1.32 µM | Potency [15] 2.96 µM | Potency [18] 3.32 µM | Potency [19] 7.43 µM

N#Cc1ccc(NC(=O)Nc2ccccc2Br)c2n[nH]nc12
inactive: max response [12] -24.9% | max response [13] -11% | outcome [14] | max response [15] 1.71% | outcome [20] | Potency [18] | Potency [19]

O=C(NCCN1CCOCC1)c1ccc(Cl)cc1
inactive: outcome [1] | Potency [2] | outcome [3] | outcome [4] | Potency [5] | outcome [6] | Potency [7] | outcome [8] | Potency [9] | Potency [10] | Potency [11] | max response [12] 0.679% | max response [13] -0.241% | max response [14] -12.4% | max response [15] 3.6% and -22.2% | max response [16] 4.53% | Potency [18] | Potency [19]

O=C(Nc1c(Cl)cncc1Cl)c1ccc(OC(F)F)c(OCC2CC2)c1
inactive: max response [12] -6.52% | max response [13] 0.493% | outcome [14] | outcome [15] | outcome [20] | Potency [18] | Potency [19]

OC[C@H]1O[C@@H](n2cnc3c2NC=NC[C@@H]3O)C[C@H]1O
inactive: max response [12] 2.48% | outcome [13] | max response [14] 1.63% | max response [15] -3.46% | outcome [17] | Potency [18] | Potency [19]

O=C1NCC2(CCN(CCc3ccccc3)CC2)O1
inactive: outcome [1] | Potency [2] | outcome [3] | outcome [4] | Potency [5] | outcome [6] | Potency [7] | outcome [8] | Potency [9] | Potency [10] | Potency [11] | outcome [12] | outcome [13] | outcome [14] | max response [15] 9.9% | outcome [20] | outcome [17] | Potency [18] | Potency [19]

O=C(NCc1ccccc1)c1csc(Nc2ccncn2)n1
active: Potency [12] 11.8 µM | Potency [13] 5.26 µM
inactive: outcome [14] | max response [15] 3.38% and -16.6% | outcome [20]

C[N+]1(C)[C@@H]2CC(OC(=O)[C@H](CO)c3ccccc3)C[C@H]1[C@H]1O[C@@H]12 (some centres undefined)
inactive: max response [12] 4.18% | outcome [13] | outcome [14] | max response [15] 2.27% | outcome [20] | outcome [17] | Potency [18] | Potency [19]

CCNc1cc(NC2CCC(O)CC2)nc(Nc2ccc3c(ccn3Cc3ccccc3)c2)n1 (centres undefined)
inactive: max response [12] 1.87% | outcome [14] | outcome [20] | Potency [18] | Potency [19]
active: Potency [13] 20.9 µM

CN1C[C@H]2c3ccccc3Oc3ccc(Cl)cc3[C@@H]2C1
inactive: max response [12] -7.6% and -3.52% | outcome [14] | max response [15] -7.18% | outcome [20] | Potency [18] | Potency [19]
active: Potency [13] 10.6 µM
